Measured values reported in PubChem BioAssay (NCI).
Compounds without any hit were thinned out: in the full panel of roughly 83,000, 20% have a hit.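 The test compound was applied at a single concentration to cells in 96-well plates for 48 hours, and percent growth was recorded.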 Unmarked numbers belong to inactive results. Activity calls are given as the source filed them. How the source made its calls: active means growth percent below 10; inactive means the rest.

How the values were obtained:
Test in all cases: NCI-60 one-dose screen, 48 h (100 = growth as untreated, 0 = no growth, -100 = all killed)
NCI-H23 lung = conditions: 10 µM unless noted
NCI-H226 lung = conditions: 10 µM unless noted
NCI-H322M lung = conditions: 10 µM unless noted
HOP-62 NSCLC = conditions: 10 µM unless noted
NCI-H460 lung = conditions: 10 µM unless noted
HOP-92 NSCLC = conditions: 10 µM
NCI-H522 lung = conditions: 10 µM unless noted
A549/ATCC NSCLC = conditions: 10 µM unless noted
786-0 renal = conditions: 10 µM unless noted
COLO 205 colon = conditions: 10 µM unless noted
DU-145 prostate = conditions: 10 µM unless noted
K-562 leukemia = conditions: 10 µM unless noted
MALME-3M melanoma = conditions: 10 µM unless noted
MDA-MB-231 breast = conditions: 10 µM unless noted
RXF 393 renal = conditions: 10 µM unless noted
SF-268 CNS = conditions: 10 µM unless noted
SF-295 CNS = conditions: 10 µM unless noted
SF-539 CNS = conditions: 10 µM unless noted
UACC-257 melanoma = conditions: 10 µM unless noted

Compound	growth (NCI-H23 lung) [%]	growth (NCI-H226 lung) [%]	growth (NCI-H322M lung) [%]	growth (HOP-62 NSCLC) [%]	growth (NCI-H460 lung)	growth (HOP-92 NSCLC) [%]	growth (NCI-H522 lung)	growth (A549/ATCC NSCLC) [%]	growth (786-0 renal) [%]	growth (COLO 205 colon)	growth (DU-145 prostate)	growth (K-562 leukemia)	growth (MALME-3M melanoma)	growth (MDA-MB-231 breast)	growth (RXF 393 renal)	growth (SF-268 CNS) [%]	growth (SF-295 CNS) [%]	growth (SF-539 CNS)	growth (UACC-257 melanoma) [%]
CNC(=O)c1cc(N2CCc3cc(NC(=O)Nc4ccc(Cl)c(C(F)(F)F)c4)ccc32)ccn1	56.1	77.2	87.1	85.1	38%	68	50%	49.2	49.7	58%	63.6%	33.7%	64.5%	67.2%	-8.94% (active)	70.1	26.5	48.8%	72.7
Cc1ccc(-c2cc3nc(C(Cl)Cl)nc(-c4cccs4)n3n2)cc1	83.9	87.3	38.6	54.1	3.91% (active)	80	97.9%	67.9	100	43.7%	3.22% (active)	93.2%	71.7%	41.6%	40.5%	82.2	32.8	68.5%	106
C[C@H](CCC(=O)NCc1ccc(C(=O)Nc2ccccc2N)cc1)[C@H]1CC[C@H]2[C@@H]3[C@@H](O)C[C@@H]4C[C@H](O)CC[C@]4(C)[C@H]3CC[C@]12C	66.7	57.1	79	58.3	60.8%	69.1	37.8%	90.3	71.4	65.2%	84.1%	30.6%	45%	49.2%	55.3%	52.6	69.1	55.6%	63.7
CC(=O)c1nnn(-c2c(C(=O)n3nc(C)cc3C)sc(=S)n2-c2ccccc2)c1C	106	95.7	107	107	113%	113	99.8%	103	111	108%	109%	102%	67.7%	89.2%	103%	106	109	96.6%	101
O=S(=O)(NCCNc1nccc(-n2cnc3ccccc32)n1)c1ccc(Br)cc1	97.3	76.5	107	87.2	101%	74.2	87.2%	100	103	107%	99.9%	88.4%	103%	88.2%	101%	91.2	96.5	96.2%	109
O=C(CSc1nnc(-c2ccc3nc(-c4ccccc4)[nH]c3c2)o1)Nc1ccc(C(=O)/C=C/c2ccccc2)cc1	100	106	102	104	113%	149	93.4%	106	102	110%	107%	112%	94.5%	105%	114%	109	109	96.8%	103
CN(Cc1ccccc1)S(=O)(=O)/N=C1\NC(=O)NC1=C(Cl)Cl	66.1	91.7	95.1	40.8	17.9%	73.7	-21.5% (active)	99.4	22.4	-26.1% (active)	25.7%	1.09% (active)	-19.9% (active)	-2.3% (active)	55.1%	56.1	98.9	0.38% (active)	68.2
C#Cc1nc(C(C)=O)cs1	102	99.7	106	103	106%	111	92.1%	108	98.6	115%	109%	90.6%	105%	103%	95.6%	105	106	99.1%	107
